Compounds without any hit were thinned out: in the full panel of roughly 83,000, 20% have a hit.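 Cells were grown in 96-well plates and exposed to the test compound at a single concentration for 48 hours; results are reported as percent growth, with values below 10 considered active.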 The source made the active and inactive calls.

The experiment relates to HL-60(TB) leukemia. Nature of the experiment: NCI-60 one-dose screen, 48 h (100 = growth as untreated, 0 = no growth, -100 = all killed). To be noted: 10 µM unless noted.
In the case of `Cc1[nH]c(C(=O)Nc2ccccc2OC2CCNC2)c(Cl)c1Cl` (configuration not stated), the growth is 90.6% (inactive).

Turning to `COc1ccc(C2=NN(C(C)=O)C(c3cccc(Nc4ccnc5cc(Cl)ccc45)c3)C2)cc1` (configuration not stated), the growth is 57.2% (inactive).

Regarding `COc1ccccc1N1CCN(CCCOc2ccc(OCCCN3CCN(c4ccccc4OC)CC3)c(C(=O)c3cc(OC)c(OC)c(OC)c3)c2)CC1`, the growth is 101% (inactive).

In the case of `CCOCC(=O)C(C#N)c1ccc(Cl)c(Cl)c1` (configuration not stated), the growth was 102% (inactive).

As for `COC1=C(OC)C(=O)C(OC)=C(OC)C1=O`, the growth is 102% (inactive).

For the compound `Cc1ccc(C2CC(c3ccc(Nc4ccnc5cc(Cl)ccc45)cc3)=NN2C=O)cc1` (configuration not stated), the growth is 9.36% (active).

As to `C#CCN(Cc1ccc2nc(N)[nH]c(=O)c2c1)c1ccc(C(=O)NC(CCC(=O)O)C(=O)O)cc1` (configuration not stated), the growth is 43.6% (inactive).

In the case of `C[n+]1ccccc1/C=C/c1ccc2cccc(O)c2n1`, the growth is 79.2% (inactive).

`Cc1ccc(C2SCC(=O)N2NC(=O)c2[nH]c3ccc(F)cc3c2-c2ccccc2)cc1` (configuration not stated): the growth is 78.6% (inactive).

Regarding `COc1cc(/C=C2\CN(C)C/C(=C\c3cc(CN4CCCC4)c(O)c(OC)c3)C2=O)cc(CN2CCCC2)c1O`, the growth is 43.3% (inactive).

Consider `CCNC(=O)Oc1ccc(/C(=C(/CC)Cc2ccccc2)c2ccc(OCCN3CCCC3)cc2)cc1`, for which the growth is 69.2% (inactive).

Regarding `COc1ccc(/C=C(/C(=O)N2CCCCC2)c2cc(OC)c(OC)c(OC)c2)cc1`, the growth is -17.5% (active).

On to `COc1ccc(C(=O)N=Nc2c(O)n(C)c3ccccc23)cc1`, for which the growth was 99.4% (inactive).

With `C/C=C/C/C=C/[C@H](C)C[C@H](O)[C@@H]1C[C@@H]2O[C@H]2/C=C/[C@@H]2OC(C)(C)O[C@H]2/C=C/C[C@H](C)CC(=O)O1`, the growth was 31.2% (inactive).

Take `C[N+](C)(C)C(=O)c1ccccc1`: the growth is 125% (inactive).

In the case of `Nc1ccc(S(=O)(=O)O)c2cc(S(=O)(=O)O)cc(O)c12`, the growth is 99.2% (inactive).

On to `OCc1ccccc1F`, for which the growth is 135% (inactive).

Take `c1ccc(Cn2cc3c(c2-c2ccccc2)CCc2cnoc2-3)cc1`: the growth is 35.6% (inactive).

Regarding `CC(C)N1C(=O)/C(=c2\sc3n(c2=O)C2C(NN=3)N(C)C(=O)N2C)c2ccccc21` (configuration not stated), the growth was 25.8% (inactive).

On to `Cc1ccc([P+](Cc2ccccc2)(c2ccccc2)c2ccccc2)cc1`, for which the growth is -36.4% (active).

As to `c1cncc(CNc2ccccc2-c2nnc(Nc3ccc4c(c3)OCO4)o2)c1`, the growth was -22.5% (active).

As to `COc1cc(-c2cc(-c3ccc(Nc4nc(Nc5ccccc5)nc(Nc5ccc(Cl)cc5)n4)cc3)nc(N)n2)cc(OC)c1OC`, the growth was 96.8% (inactive).

For the compound `CCCCCCNCc1cc(C(C)(C)C)cc(CNCCCCCC)c1O`, the growth was -45.1% (active).

On to `CCOc1ccc(-n2nc(C(=O)Nc3cc(OC)c(OC)c(OC)c3)nc2-c2cc(OC)c(OC)c(OC)c2)cc1`, for which the growth is 98.2% (inactive).

Consider `Cc1cc2nc3c4cc(Cl)ccc4n(CCN(C)C)c3nc2cc1C`, for which the growth is 20% (inactive).

For `COc1cc2ncnc(Nc3ccc4c(cnn4C(=O)Nc4ccccc4)c3)c2cc1OC`, the growth was 83.5% (inactive).

As to `CCN1/C(=C/C=C/c2n(-c3ccccc3)c3ccc(-c4nc5ccccc5s4)cc3[n+]2CC)N(c2ccccc2)c2ccc(-c3nc4ccccc4s3)cc21`, the growth was 6.43% (active).

For the origin of these results see PubChem BioAssay (NCI).
